Data: PubChem BioAssay AID743364 (National Center for Advancing Translational Sciences (NCATS), 2014)
Values without a mark were called inactive. The call rests on the fitted dose curve; in most records, active means well fitted curve in the direction sought with a large enough effect; inactive means no such curve, though single readings can be large or run the other way.

experiment: qHTS profiling of inhibitors of Plasmodium falciparum (3D7) proliferation (acoustic dispense); conditions: P. falciparum 3D7 in erythrocytes, SYBR Green, 72 h; series mostly up to 49.8 µM; activity change: at the top concentration
Text: Plasmodium falciparum is a virulent malarial parasite that kills 1-2 million people worldwide each year. Transmitted by mosquitoes, the sporozoite form of the parasite enters the blood stream to infect hepatocytes, where they become merozoites that infect red blood cells (erythrocytes). Within erythrocytes, merozoites begin a […] cycle of growth and division, after which the parasite is released to infect new red blood cells. Gametocytes, which form within erythrocytes as well, circulate in the bloodstream and are ingested by the mosquito, thereby completing the life cycle. To profile malarial isolates for differential chemical responses and to identify inhibitors of malarial growth, an assay that measures P. falciparum growth and replication within erythrocytes was employed. This assay uses a DNA binding fluorescent dye (SYBR Green) to detect parasite DNA following cell lysis. Because mature erythrocytes lack DNA, only Plasmodium-derived DNA is detected.
The SYBR Green viability assay was adapted from a method described previously (Plouffe et al., 2008). For screening 3 ul culture medium was dispensed into 1536 well black clear bottom plates (Aurora Biotechnologies) using a Multidrop Combi (Thermo Fisher Scientific Inc.), 23 nL of compounds in DMSO were added by an acoustic dispenser (EDC Biosystems), and 5 ul of erythrocytes infected with P. falciparum (0.3% parasitemia, 2.5% hematocrit final concentration) were added. The plates were incubated at 37 C in a humidified incubator in 5% CO2 for 72 h, and 2 ul lysis buffer (20 mM Tris HCl, 10 mM EDTA, 0.16% saponin, 1.6% triton X, 10X SYBR Green I supplied as 10,000X […] by Invitrogen) was added to each well. The plates were mixed for 25 sec with gentle shaking and incubated overnight at room temperature in the dark. The following morning, fluorescence intensity at 485(14) nm excitation and 535(25) nm emission wavelengths was measured on an EnVision (Perkin Elmer) plate reader. Plate reads were normalized relative to the control inhibitor (0.29 uM artemisinin) and vehicle (DMSO) wells present on each plate and then corrected by an algorithm using vehicle-only control plates at the beginning and end of the compound plate stack.

| Compound | activity change |
| --- | --- |
| CC(=O)Nc1nnc(S(N)(=O)=O)s1 | 67.7% |
| O=c1[nH]c2ccc(Cl)cc2c(N[C@@H]2CN3CCC2CC3)c1-c1nc2ccccc2[nH]1 | 0.942% |
| COC1=CC(C)=C[C@@H](C)[C@@H](O)[C@@H](C)CC(C)=CC=C[C@H](OC)[C@H]([C@@H](C)[C@@H](O)[C@H](C)[C@@]2(O)C[C@@H](O)[C@H](C)[C@@H](C(C)C)O2)OC1=O | 1.19% |
| O=C(C[C@@H]1NCCC[C@@H]1O)Cn1cnc2ccccc2c1=O | -1.69% |
| C[C@H]1CCCC=CC2C[C@H](O)C[C@@H]2[C@H](O)C=CC(=O)O1 (stereo not given in full) | -0.681% |
| CC1=C(O)C(=O)C=C2C1=CC=C1[C@@]2(C)CC[C@@]2(C)[C@@H]3C[C@](C)(C(=O)O)CC[C@]3(C)CC[C@]12C | 2.81% |
| COC(=O)[C@@]1(OC)C[C@@H]2O[C@@]1(C)n1c3ccccc3c3c4c(c5c6ccccc6n2c5c31)C(=O)N(C)C4 | 0.473% [at 16.5 µM] |
| CO[C@H]1CCC(O[C@H]2C[C@H]([C@]3(C)CC[C@]4(C[C@H](O)[C@@H](C)[C@@H]([C@@H](C)C=C(C)C(=O)[C@H](C)C[C@H](C)C(=O)O)O4)O3)O[C@]3(O[C@@H]([C@H]4O[C@@](O)(CO)[C@H](C)C[C@H]4C)C[C@H]3C)[C@H]2C)O[C@H]1C (stereo not given in full) | -0.523% |
| CC(=Cc1csc(C)n1)[C@@H]1C[C@H]2O[C@@H]2CCC[C@H](C)[C@@H](O)[C@@H](C)C(=O)C(C)(C)[C@@H](O)CC(=O)O1 | 0.503% |
| CN1C(=O)C[C@H](C(=O)N[C@@H](Cc2cnc[nH]2)C(=O)N2CCC[C@@H]2C(N)=O)NC1=O | 94.2% |
| CC=C(C)C(=O)N[C@@H](c1ccccc1)[C@@H](O)C(=O)O[C@H]1C[C@@]2(O)[C@@H](OC(=O)c3ccccc3)[C@@H]3[C@]4(OC(C)=O)CO[C@@H]4C[C@H](O)[C@@]3(C)C(=O)[C@H](OC(C)=O)C(=C1C)C2(C)C | 1.68% |
| CC(C)(N)CNC(=O)CC1CCC2(CC1)OOC1(O2)C2CC3CC(C2)CC1C3 (stereo not given) | 0.389% |
| CC(=O)N(O)CCCP(=O)(O)O | 9.16% |
| C[C@@H]1C[C@@H]([C@H](O)CC2CC(=O)NC(=O)C2)C(=O)[C@@H](C)C1 | -0.385% |
| C[C@]12O[C@H](C[C@@]1(O)C(=O)O)n1c3ccccc3c3c4c(c5c6ccccc6n2c5c31)CNC4=O | 0.751% [at 4.15 µM] |
